Methyltransferases – Primary Screen for Target Class Profiling of Small Molecule Inhibitors of Methyltransferases. purified enzyme, MTase-Glo SAH luminescence; stronger effect = lower value. calls only at 40 µM. 25,000 tested, 3.9% active. AID 1745853, 2022; call rule not given here
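Each enzyme was assayed with SAM and its substrate. SAH formation detected by MTase-Glo luminescence; single-point 40 uM screen[…].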
Calls only; n = inactive; + = active, no number; ! = not active in a repeat. Shown is part of a subset that was picked to be rich in hits.

SMILES	Methyltransferases
N#Cc1cc(-c2ccnc(Nc3ccc(N4CCOCC4)cc3)n2)ccc1OC1CCOCC1	n
Cc1[nH]c(/C=C2\C(=O)Nc3cc(-c4ccccc4)ccc32)c(C)c1CCC(=O)O	n
CC(C)CCn1c(=O)c2ccccc2n2c(CCC(=O)NC(C)c3ccccc3)nnc12 (configuration not stated)	n
CN(C)C[C@H]1C[C@@H](CO)CN(C(=O)c2csc(Cc3ccccc3)n2)C1	n
COc1ccc(-c2nnc(-c3ccccc3)o2)cc1S(=O)(=O)N1CCCc2ccccc21	n
COC(=O)Cn1nc(-c2cccc(OC)c2)c2ccccc21	n
COc1ccccc1CCN1C(=O)c2cc(-c3ccccc3)nn2CC1(C)C(=O)NCc1ccccc1 (configuration not stated)	n
CC1(C(=O)NC2CCCC2)Cn2c(nc3ccccc32)C(=O)N1CCc1ccccc1 (configuration not stated)	n
COc1ccc(-c2cc3n(n2)CC(C)(C(=O)NCc2ccccc2OC)N(c2cccc(OC)c2)C3=O)cc1 (configuration not stated)	n
Cc1[nH]c(=O)c(C#N)cc1-c1ccc2nccn2c1	+
C=CC(C)(CCC=C(C)C)O[C@@H]1O[C@H](CO)[C@@H](O)[C@H](O)[C@H]1O (some centres not stated)	n
COc1cc2nc(N3CCCCC3)nc(NC3CCN(C)CC3)c2cc1OC	+!
CCCn1c(=O)c2ccc(C(=O)NC3CCCCC3)cc2n2c(=O)n(CC(=O)NC3CCCC3)nc12	n
CCCn1c(=O)c2ccc(C(=O)NC(C)CC)cc2n2c(=O)n(CC(=O)NC3CCCC3)nc12 (configuration not stated)	n
CCN1CCCC1CNC(=O)c1cc(S(=O)(=O)CC)c(N)cc1OC (configuration not stated)	n
CCCc1cc(C(=O)N2CCc3c(nc(-c4cccnc4)[nH]c3=O)C2)n[nH]1	n
COc1ccc(N2C(=O)CSc3c(c4ccccc4n3C)C2C(=O)NCCCOC(C)C)c(OC)c1 (configuration not stated)	n
O=C1OCCC1CCC(=O)N1CCc2c(nc(-c3ccccc3)[nH]c2=O)C1 (configuration not stated)	n
COCCn1ncc(N2CCC(C(=O)NCCCN3CCC(N4CCCCC4)CC3)C2)cc1=O (configuration not stated)	n
COc1cc2ncnc(N3CCC(Oc4cnc5ccccc5n4)C3)c2cc1OC (configuration not stated)	n
CCCn1c(=O)c2ccc(C(=O)NC(C)C)cc2n2c(=O)n(C(C)C(=O)c3ccc(C)c(C)c3)nc12 (configuration not stated)	n
COc1ccc(OC)c2c1cc1n2CC(C)(C(=O)NC2CCCCC2C)N(Cc2ccccn2)C1=O (configuration not stated)	n
C=CCn1c(=O)c2ccc(C(=O)NC(C)CC)cc2n2c(=O)n(CC(=O)Nc3ccccc3F)nc12 (configuration not stated)	n
COc1ccc(-c2cc3n(n2)CC(C)(C(=O)NCc2ccccc2OC)N(c2ccc(Cl)cc2)C3=O)cc1 (configuration not stated)	n
Cc1ccc(CNC(=O)CSc2nnc3n(CCc4ccccc4)c(=O)c4ccccc4n23)cc1	n
SMILES	Methyltransferases
CCN(CC)CCCNC(=O)CCCc1nnc2n3nc(-c4ccccc4)nc3c3ccccc3n12	+
O=C1CSc2ccccc2N1Cc1cccc(C(F)(F)F)c1	+
COC(=O)c1cc2n(n1)CC(C)(C(=O)NC1CCCCC1)N(Cc1cccc(OC)c1)C2=O (configuration not stated)	n
C=CC(=O)Nc1cccc(Nc2nc(Nc3ccc(N4CCN(C(C)=O)CC4)cc3OC)ncc2C(F)(F)F)c1	n
CC1(C(=O)NC2CCCCC2)Cn2c(ccc2-c2ccco2)C(=O)N1Cc1ccccc1F (configuration not stated)	n
Nc1nc(NCCNc2ncc(-n3ccnc3)c(-c3ccc(Cl)cc3Cl)n2)ccc1[N+](=O)[O-]	+
CCn1c(=O)n(CC)c2cc(S(=O)(=O)Nc3ccc(C)c(Cl)c3)ccc21	n
O=C(Nc1cc(-c2ccccc2)nn1-c1ccccc1)c1ccc([N+](=O)[O-])cc1	n
Cc1cc2c(cc3n2CC(C)(C(=O)NC2CCCCCCC2)N(CCc2ccccc2)C3=O)o1 (configuration not stated)	n
CCC(C)NC(=O)c1ccc2c(=O)n(CC(C)C)c3nnc(SCC(=O)NC(C)(C)C)n3c2c1 (configuration not stated)	n
CC#C[C@@H](CC(=O)O)c1ccc(OCc2cccc(-c3ccc(C(F)(F)F)cc3)c2)cc1	+
O=C(Cn1ccc2cc(S(=O)(=O)N3CCCCC3)ccc21)NCC1CCCO1 (configuration not stated)	n
Nc1nnc(-c2cccc(Cl)c2Cl)c(N)n1	n
C=C(C(=O)O)[C@@H]1CC[C@@]2(C)CC[C@H](O)[C@@]2(C(C)=O)C1	+
CC(C)Cn1c(=O)c2ccc(C(=O)NC(C)C)cc2n2c(SCc3ccccc3)nnc12	n
CCCn1c(=O)c2ccc(C(=O)NCC(C)C)cc2n2c(=O)n(CC(=O)Nc3ccccc3F)nc12	n
CNc1nccnc1-c1cccc(CN2CCOCC2)c1	n
COc1ccc(CNC(=O)C2(C)Cn3cnc(C(=O)N4CCc5ccccc54)c3C(=O)N2C2CC2)cc1 (configuration not stated)	n
COc1cc(/C=C(\C#N)C(=O)c2ccc(O)c(O)c2)cc(I)c1O	+
CCC(C(=O)N(C)Cc1ccc(OC)c2ncccc12)n1cccn1 (configuration not stated)	n
CN1C(=O)c2cc(C(=O)N3CCN(c4ccccc4)CC3)nn2CC1(C)C(=O)NC1CCCCC1 (configuration not stated)	n
COc1ncccc1-c1cc2c(nc1OC)nc(CCc1ccccc1)n2C	n
COc1ccccc1CN1C(=O)c2c(-n3cccc3)c3ccccc3n2CC1(C)C(=O)NC1CCCC1 (configuration not stated)	n
Cc1noc(C)c1-c1cc(-c2ccncc2)cn2cncc12	n
CN(C)c1nc(NC2CCC(NCCc3ccc(Br)cc3OC(F)(F)F)CC2)nc2ccccc12 (configuration not stated)	+
SMILES	Methyltransferases
O=S(=O)(c1ccccc1)c1nnn2c1nc(N1CCCCC1)c1ccccc12	n
CCOc1ccc(-c2cc(NC(=O)c3c(F)cccc3F)c(C(=O)O)s2)cc1	+
O=C(CCc1nnc2n(Cc3ccccc3)c(=O)c3ccccc3n12)NCc1ccccc1	n
Cc1ccc(Cl)cc1NC(=O)Cn1nc2n(Cc3ccc(F)cc3)c(=O)c3ccccc3n2c1=O	n
Nc1ncnc2c1ncn2[C@@H]1O[C@H](COP(=O)(O)CP(=O)(O)OP(=O)(O)O)[C@@H](O)[C@H]1O	n
COc1ccc(OC)c(CN2C(=O)c3cc4ccccc4n3CC2(C)C(=O)NCCC(C)C)c1 (configuration not stated)	n
CN(C)CCCC1(c2ccc(F)cc2)OCc2cc(C#N)ccc21 (configuration not stated)	+!
Cc1cc2c(cc1S(=O)(=O)N1CCN(c3cccc(C)c3C)CC1)n(C)c(=O)n2C	n
COc1ccc(N2C(=O)c3cc4occc4n3CC2(C)C(=O)NC2CCCCCCC2)cc1OC (configuration not stated)	n
COc1cc2nc(N3CCC(N4CCCCC4)CC3)nc(NC3CCCCCC3)c2cc1OC	+
CCOC(=O)c1cc2n(n1)CC(C)(C(=O)NCc1ccc(Cl)cc1)N(CCc1ccco1)C2=O (configuration not stated)	n
